In PubChem BioAssay (NCI):
The panel holds about 83,000 compounds, 20% with a hit somewhere; the sample as a whole holds those more often.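 A percent growth of 40 corresponds to 60% growth inhibition; 0 means no net growth; -100 means all cells died. Active threshold: below 10.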 A number with no mark means an inactive call. The source made the active and inactive calls.

The compounds below were run on CAKI-1 renal (assay: NCI-60 one-dose screen, 48 h (100 = growth as untreated, 0 = no growth, -100 = all killed)). Details: 10 µM.

| SMILES | growth |
| --- | --- |
| CSc1cc(SC)ncn1 | 106% |
| CCOC(=O)CNC(=O)CCCCSc1ncnc2nc[nH]c12 | 96.1% |
| COc1ccc(OC)c(/C=C/c2nc(SCc3ccccc3)n(-c3ccc(Cl)cc3)n2)c1 | 0.228% (active) |
| c1ccc(C(NC2CC3CCC2C3)c2ccccc2)cc1 (centres undefined) | 87.7% |
| CN1CCC2(CC1)NC(=O)c1c(c3ccc(Cl)c(Cl)c3n1C)C2C#N (centres undefined) | -26.4% (active) |
| O=[N+]([O-])c1cccc(N=Cc2ccc3c(c2)OCO3)c1 | 98.3% |
| Nc1cc2c(cc1Cl)-c1ccc([N+](=O)[O-])cc1/C2=N\O | 55.6% |
| COc1ccc(OC)c2c1C(=O)CC2C (centres undefined) | 97.6% |
| N#CSCC1CC(O)(c2ccccc2)CC(c2ccc(Cl)cc2)O1 (centres undefined) | 44.5% |
| CCOC(=O)C1CCc2c(ccc3ccccc23)N1CCC#N (centres undefined) | 80.2% |
| Fc1ccc(-c2nnc(-c3c(-c4ccc(F)cc4)nc4ccccn34)o2)cc1 | 91.1% |
| O=C1/C(=C/c2ccc(Cl)cc2)SC(=Nc2ccc(Cl)cc2)N1Cc1nc2ccccc2[nH]1 | 8.38% (active) |
| CO/N=C(/C(=O)NC1C(=O)N2C(C(=O)O)=C(COC(N)=O)CSC12)c1ccco1 (centres undefined) | 91.3% |
| COc1ccc(C2CC(c3ccc(N(C)C)cc3)=NN2c2ccc(S(N)(=O)=O)cc2)cc1 (centres undefined) | 48.2% |
| CN(C)CCNC(=O)c1cccn2c(=O)c3cc4ccccc4cc3nc12 | -2.45% (active) |
| Oc1[nH]c2ccc(Cl)cc2c1/C=c1/ccc2c(c1)N=C(c1cccs1)N=2 | 52.6% |
| Nc1ccc2c(c1)Cc1cc(N)c(Br)cc1-2 | 86.6% |
| Cc1ccc(Nc2nnc(-c3cc(-c4ccncc4)n(-c4ccccc4)n3)s2)cc1 | 85.9% |
| O=C(N/N=C\c1cc(Cl)ccc1[N+](=O)[O-])c1ccco1 | 89.5% |
| COc1ccc2c(c1)sc1nc(-c3ccccc3)c(-c3ccsc3)n12 | 27.9% |

| SMILES | growth |
| --- | --- |
| O=C(N/N=C/c1ccccc1O)C(O)(c1ccccc1)c1ccccc1 | 23% |
| CCCCCCCCCCCCC1C/C=C\CCCC(=O)O1 (centres undefined) | 113% |
| O=C(Nc1cccc(Br)c1)c1cc(=O)[nH]c2ccccc12 | 76.6% |
| CC(C)=CCc1ccc(O)c(=O)cc1C(C)C | -8.29% (active) |
| Cc1occc1-c1nnc(SCC(=O)c2ccc(NC(=O)CC(C)C)cc2)o1 | 84.1% |
| CC(C)=NNc1ncnc2c1ncn2C1OC(CO)C(O)C1O (centres undefined) | -19% (active) |
| CCCCCCCCCCCCCC[n+]1ccc(C(N)=O)cc1 | 15.6% |
| COc1ccc(Cl)cc1C(=O)Nc1nc2ccc(Cl)cc2s1 | 84.4% |
| O=C(CSSCC(=O)c1ccc(Cl)cc1)c1ccc(Cl)cc1 | 96.5% |
| O=[P@@]1(c2ccccc2)O[C@H](COCc2ccccc2)[C@@H](OCc2ccccc2)[C@H](OCc2ccccc2)[C@H]1O | 72.8% |
| Nc1ncn([C@@H]2O[C@H](CO)[C@@H](O)[C@H]2O)c(=O)n1 | 22.3% |
| CCCCOC(=O)Oc1ccc(C(=O)Oc2ccc(OCC)cc2)cc1 | 87.1% |
| O=C1c2ccc3c4c(ccc(c24)C(=O)N1CCNCc1ccccc1)C(=O)N(CCNCc1ccccc1)C3=O | -56.2% (active) |
| CCn1cc(C(=O)O)c(=O)c2cnc(N3CCCC3)nc21 | 85.8% |
| Cc1ccc(-c2nc(/C=C3/C(=O)N(C)c4ccc(F)cc43)c3ccccn23)cc1 | 105% |
| COc1ccc(OC)c(/C=C/c2nc(SC)n(-c3ccc(Cl)cc3)n2)c1 | 64.5% |
| COc1cccc(-c2cc(-c3cccc(NS(C)(=O)=O)c3)nc(N)c2C#N)c1O | -11.9% (active) |
| CC1CN(Cc2ccccc2)C(=O)NC1=O (centres undefined) | 116% |
| Cc1cn(C2CCCCO2)c(=O)nc1NO (centres undefined) | 108% |

These compounds were tested on A498 renal in the same assay as above. Details: 10 µM.

| SMILES | growth |
| --- | --- |
| CSc1cc(SC)ncn1 | 98.8% |
| CN1CCC2(CC1)NC(=O)c1c(c3ccc(Cl)c(Cl)c3n1C)C2C#N (centres undefined) | 59.8% |
| CO/N=C(/C(=O)NC1C(=O)N2C(C(=O)O)=C(COC(N)=O)CSC12)c1ccco1 (centres undefined) | 102% |
| CN(C)CCNC(=O)c1cccn2c(=O)c3cc4ccccc4cc3nc12 | -56.7% (active) |
| Oc1[nH]c2ccc(Cl)cc2c1/C=c1/ccc2c(c1)N=C(c1cccs1)N=2 | 44.6% |
| CCCCCCCCCCCCC1C/C=C\CCCC(=O)O1 (centres undefined) | 128% |
| CC(C)=CCc1ccc(O)c(=O)cc1C(C)C | 52.6% |
| Cc1occc1-c1nnc(SCC(=O)c2ccc(NC(=O)CC(C)C)cc2)o1 | 118% |
| Nc1ncn([C@@H]2O[C@H](CO)[C@@H](O)[C@H]2O)c(=O)n1 | 28.5% |
| CCn1cc(C(=O)O)c(=O)c2cnc(N3CCCC3)nc21 | 87.6% |
